Data as given in PubChem BioAssay (NCI).
The panel holds about 83,000 compounds, 20% with a hit somewhere; the sample as a whole holds those more often.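 Cell lines were cultured in 96-well plates, exposed to a single compound concentration, and assessed for percent growth 48 hours later.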 Values without a mark were called inactive. Calls of active or inactive are those of the source. The calls were made as follows: active = growth percent below 10; inactive = the rest.

system: HL-60(TB) leukemia; assay: NCI-60 one-dose screen, 48 h (100 = growth as untreated, 0 = no growth, -100 = all killed); settings: 10 µM unless noted

Structure (SMILES) | growth
CS(=O)(=O)c1ccc(-c2nc3cc(Cl)ccc3n2CC(=O)N/N=C/c2ccc(Cl)cc2)cc1 | 25.3%
COC(=O)C1C2CC3c4[nH]c5cc(OC)ccc5c4CCN3CC2CC(OC2CCCCO2)C1OC (stereo not given) | 98.7%
Cn1c2c(Cl)c(Cl)ccc2c2c(C#N)c[nH]c(=O)c21 | 107%
CC(=O)Nc1ccc2c(c1)Cc1c(F)cccc1-2 | 97.7%
COc1cc2c(cc1OC)CC[N+](CCC[N+](C)(C)C)=C2 | 90.1%
COc1cc2c(Oc3ccc4[nH]c(C)cc4c3F)ncnc2cc1OCCCN1CCCC1 | 102%
Cc1c(C(=N)C(C#N)C#N)c(=N)oc2c1ccc1ccccc12 | 65.2%
Cc1cc2c3ccccc3ccc2[n+]2ccccc12 | 46.2%
COc1ccc(C2CC(n3nnnc3-c3ccccc3)=NN2)cc1 (stereo not given) | 4.11% (active)
Cc1nc2c3c(-c4ccccc4)c(-c4ccccc4)oc3ncn2n1 | 91.4%
COc1ccc(CN2C(=O)/C(=C\C(=O)c3ccc(OCCN4CCCC4)cc3)c3ccccc32)cc1 | 4.86% (active)
COc1ccc(CN2CCCC(C(=O)c3ccc(C(F)(F)F)cc3)C2)c(O)c1 (stereo not given) | 17%
NC(=Nc1ccccc1)SCCCCSC(N)=Nc1ccccc1 | 79.5%
C/C(=N\Nc1cccc(Cl)n1)c1ccccn1 | -9.92% (active)
COc1cc(C2CC(c3ccc(Nc4nc(NCCO)nc(NCCO)n4)cc3)=NN2c2cc(Cl)cc(Cl)c2)cc(OC)c1OC (stereo not given) | -5.04% (active)
